Measured values reported in PubChem BioAssay AID1159580 (chemical genetic matrix, 2015).
The campaign covered roughly 5,500 compounds. About 2,000 (36%) were called active. About 18% were inconclusive and are not listed. Cut-off read from the data, not from the text of the source: active = normalized growth mostly below about 0.91 (no sharp cut-off); inconclusive = no clear call, values can overlap the other calls; inactive = mostly above about 0.92. Some of the results follow.

Test: chemical genetic growth profiling, strain panel (AID 1159580);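 note: tested at 20 µM; growth read once vehicle control cultures reached saturation at 30 °C; 1 = growth at the plate median or of vehicle wells; lower values mean less growth of the strain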
Conditions: growth OD

Measured: normalized growth

C[n+]1ccccc1/C=N/O
inactive: S. cerevisiae deletion strains, locus YJR066W, strain TOR1, hits give low values 0.986 | S. cerevisiae deletion strains, locus YKL009W, strain mrt4, hits give low values 1.03 | S. cerevisiae deletion strains, locus YKL068W, hits give low values 1.01 | S. cerevisiae deletion strains, locus YKL085W, strain MDH1 (second series), hits give low values 1 | S. cerevisiae deletion strains, locus YKL085W, strain MDH1, hits give low values 1 | S. cerevisiae deletion strains, locus YKL160W, strain elf1, hits give low values 0.997 | S. cerevisiae deletion strains, locus YKL190W, strain CNB1, hits give low values 1.01 | S. cerevisiae deletion strains, locus YKR001C, strain vps1, hits give low values 0.989 | S. cerevisiae deletion strains, locus YKR026C, strain gcn3, hits give low values 1.01 | S. cerevisiae deletion strains, locus YKR091W, strain srl3, hits give low values 0.993 | S. cerevisiae deletion strains, locus YLL001W, strain dnm1, hits give low values 0.973 | S. cerevisiae deletion strains, locus YLL026W, hits give low values 0.996 | S. cerevisiae deletion strains, locus YLL041C, strain sdh2, hits give low values 0.985 | S. cerevisiae deletion strains, locus YLR027C, strain aat2, hits give low values 1.01 | S. cerevisiae deletion strains, locus YLR039C, strain RIC1, hits give low values 1.01 | S. cerevisiae deletion strains, locus YLR058C, strain SHM2, hits give low values 1.01 | S. cerevisiae deletion strains, locus YLR102C, strain apc9, hits give low values 0.994 | S. cerevisiae deletion strains, locus YLR113W, strain HOG1, hits give low values 0.999 | S. cerevisiae deletion strains, locus YLR221C, strain rsa3, hits give low values 1.02 | S. cerevisiae deletion strains, locus YLR258W, strain gsy2, hits give low values 0.991 | S. cerevisiae deletion strains, locus YLR262C, strain YPT6 (second series), hits give low values 1.02 | S. cerevisiae deletion strains, locus YLR262C, strain YPT6, hits give low values 1 | S. cerevisiae deletion strains, locus YLR268W, strain sec22, hits give low values 0.998 | S. cerevisiae deletion strains, locus YLR320W, strain mms22, hits give low values 0.981 | S. cerevisiae deletion strains, locus YLR330W, strain CHS5, hits give low values 1.01 | S. cerevisiae deletion strains, locus YLR342W, strain FKS1 (second series), hits give low values 1 | S. cerevisiae deletion strains, locus YLR342W, strain FKS1, hits give low values 1.02 | S. cerevisiae deletion strains, locus YLR357W, strain rsc2, hits give low values 0.958 | S. cerevisiae deletion strains, locus YLR370C, strain arc18, hits give low values 1.01 | S. cerevisiae deletion strains, locus YLR371W, strain rom2, hits give low values 0.993 | S. cerevisiae deletion strains, locus YLR384C, strain iki3, hits give low values 1 | S. cerevisiae deletion strains, locus YLR418C, strain cdc73, hits give low values 0.983 | S. cerevisiae deletion strains, locus YML016C, strain PPZ1, hits give low values 1.01 | S. cerevisiae deletion strains, locus YML032C, strain rad52, hits give low values 0.989 | S. cerevisiae deletion strains, locus YML120C, strain ndi1, hits give low values 1.02 | S. cerevisiae deletion strains, locus YML124C, strain tub3, hits give low values 1 | S. cerevisiae deletion strains, locus YMR058W, strain fet3, hits give low values 1.01 | S. cerevisiae deletion strains, locus YMR078C, strain ctf18, hits give low values 0.993 | S. cerevisiae deletion strains, locus YMR125W, strain sto1, hits give low values 1 | S. cerevisiae deletion strains, locus YMR129W, hits give low values 0.998 | S. cerevisiae deletion strains, locus YMR205C, strain PFK2, hits give low values 1.01 | S. cerevisiae deletion strains, locus YMR223W, strain ubp8, hits give low values 1.01 | S. cerevisiae deletion strains, locus YMR231W, strain pep5, hits give low values 0.996 | S. cerevisiae deletion strains, locus YMR307W, strain GAS1, hits give low values 0.992 | S. cerevisiae deletion strains, locus YNL067W, strain RPL9B, hits give low values 1 | S. cerevisiae deletion strains, locus YNL071W, strain lat1, hits give low values 1.01 | S. cerevisiae deletion strains, locus YNL128W, strain TEP1, hits give low values 1.02 | S. cerevisiae deletion strains, locus YNL153C, strain GIM3, hits give low values 1.01 | S. cerevisiae deletion strains, locus YNL183C, strain NPR1, hits give low values 0.924 | S. cerevisiae deletion strains, locus YNL209W, strain ssb2, hits give low values 1.02 | S. cerevisiae deletion strains, locus YNL233W, strain BNI4, hits give low values 0.999 | S. cerevisiae deletion strains, locus YNL248C, strain rpa49, hits give low values 0.978 | S. cerevisiae deletion strains, locus YNL250W, strain rad50, hits give low values 1.01 | S. cerevisiae deletion strains, locus YNL271C, strain bni1, hits give low values 1.01 | S. cerevisiae deletion strains, locus YNL298W, strain CLA4, hits give low values 1.01 | S. cerevisiae deletion strains, locus YNL307C, strain MCK1, hits give low values 0.992 | S. cerevisiae deletion strains, locus YNL322C, strain KRE1 (second series), hits give low values 0.991 | S. cerevisiae deletion strains, locus YNR049C, strain mso1, hits give low values 1.01 | S. cerevisiae deletion strains, locus YNR052C, strain pop2, hits give low values 1 | S. cerevisiae deletion strains, locus YOL006C, strain TOP1, hits give low values 1.01 | S. cerevisiae deletion strains, locus YOL012C, strain htz1 1.12 | S. cerevisiae deletion strains, locus YOL147C, strain pex11, hits give low values 1 | S. cerevisiae deletion strains, locus YOR001W, strain rrp6, hits give low values 0.992 | S. cerevisiae deletion strains, locus YOR061W, strain CKA2, hits give low values 1.01 | S. cerevisiae deletion strains, locus YOR069W, strain VPS5, hits give low values 1.01 | S. cerevisiae deletion strains, locus YOR070C, strain gyp1, hits give low values 1 | S. cerevisiae deletion strains, locus YOR080W, strain dia2, hits give low values 1 | S. cerevisiae deletion strains, locus YOR083W, strain WHI5, hits give low values 0.948 | S. cerevisiae deletion strains, locus YOR106W, strain vam3, hits give low values 0.995 | S. cerevisiae deletion strains, locus YOR136W, strain idh2, hits give low values 0.993 | S. cerevisiae deletion strains, locus YOR144C, strain elg1, hits give low values 0.994 | S. cerevisiae deletion strains, locus YOR184W, strain ser1, hits give low values 0.985 | S. cerevisiae deletion strains, locus YOR231W, strain MKK1, hits give low values 1.02 | S. cerevisiae deletion strains, locus YOR265W, strain rbl2, hits give low values 1 | S. cerevisiae deletion strains, locus YOR270C, strain vph1, hits give low values 1.04 | S. cerevisiae deletion strains, locus YOR290C, strain snf2, hits give low values 1.03 | S. cerevisiae deletion strains, locus YOR316C, strain cot1, hits give low values 1 | S. cerevisiae deletion strains, locus YPL051W, strain arl3, hits give low values 1.02 | S. cerevisiae deletion strains, locus YPL055C, strain LGE1, hits give low values 1.04 | S. cerevisiae deletion strains, locus YPL078C, strain atp4, hits give low values 0.992 | S. cerevisiae deletion strains, locus YPL106C, strain sse1, hits give low values 0.99 | S. cerevisiae deletion strains, locus YPL240C, strain hsp82, hits give low values 1 | S. cerevisiae deletion strains, locus YPL256C, strain CLN2, hits give low values 1.01 | S. cerevisiae deletion strains, locus YPR119W, strain clb2, hits give low values 0.998 | S. cerevisiae deletion strains, locus YPR141C, strain kar3, hits give low values 0.997 | S. cerevisiae deletion strains, locus YPR163C, strain tif3, hits give low values 1.01 | S. cerevisiae deletion strains, locus YPR167C, strain met16, hits give low values 0.992 | S. cerevisiae deletion strains, strain wtn01, hits give low values 0.993 | S. cerevisiae strains, strain wild type, hits give low values 1.01
